{
  "source": "PubChem BioAssay AID1566",
  "about": "(Sanford-Burnham Center for Chemical Genomics, 2009)",
  "note": "Screen size: about 290,000 compounds; about 1,800 (0.62%) were called active. No stated cut-off is given here; in the data, active means inhibition above about 50%; inactive means the rest. Only a selection was taken, and actives are over-represented in it overall.",
  "data": [
    {"assay": "inhibition of NOD2-driven NF-kB reporter – cell-based, luminescence, uHTS, HEK293 (AID 1566)", "settings": "HEK293 NOD2/NF-kB luciferase reporter, at 4 µM, active compounds read high", "values": [
      {"compound": "CCCC(=O)NC(c1ccc(C(C)C)cc1)c1ccc2cccnc2c1O", "note": "(stereo not drawn)", "inhibition": "21.9% (inactive)"},
      {"compound": "O=C(/C=C\\Nc1ccc2c(c1)OCO2)c1ccccn1", "inhibition": "33.4% (inactive)"},
      {"compound": "C/C(=C\\c1ccccc1)CN1CCN(Cc2ccc(C)o2)C(CCO)C1", "note": "(stereo not drawn)", "inhibition": "-6.3% (inactive)"},
      {"compound": "COc1ccc(C(=O)Nc2ccc(NC(=O)c3cnccn3)cn2)cc1", "inhibition": "-1.7% (inactive)"},
      {"compound": "COc1ccc(Oc2nnc(-c3ccc(C)cc3)c3ccccc23)cc1", "inhibition": "14.9% (inactive)"},
      {"compound": "COc1ccc(OC)c(NC(=O)c2cc3n(n2)C(C(F)(F)F)CC(c2ccc4c(c2)OCO4)N3)c1", "note": "(stereo not drawn)", "inhibition": "35.2% (inactive)"},
      {"compound": "Cc1nc(N2CCN(S(=O)(=O)c3ccc(Br)cc3)CC2)c2c(C)c(C)sc2n1", "inhibition": "45% (inactive)"},
      {"compound": "O=C(CCc1nc(-c2ccccc2F)no1)NCCN1CCOCC1", "inhibition": "9.2% (inactive)"},
      {"compound": "N#Cc1ccccc1NC(=O)C1SC(=Nc2ccccc2)C(C(=O)Nc2ccc(Cl)cc2)=C1N", "note": "(stereo not drawn)", "inhibition": "50.7% (active)"},
      {"compound": "O=C(NCc1cccc(C(F)(F)F)c1)C1CC(c2c(Cl)cccc2Cl)=NO1", "note": "(stereo not drawn)", "inhibition": "-28.5% (inactive)"},
      {"compound": "Cc1ccc(C)c(OCC(=O)Nc2nc3ccc([N+](=O)[O-])cc3s2)c1", "inhibition": "25.2% (inactive)"},
      {"compound": "COc1ccc(C(CC(=O)N2CCCC2)C(C)C)cc1", "note": "(stereo not drawn)", "inhibition": "-6.1% (inactive)"},
      {"compound": "COc1ccccc1CNC(=O)c1cn(C)c2ccc(S(=O)(=O)N3CCCCC3)cc2c1=O", "inhibition": "-7.1% (inactive)"},
      {"compound": "COc1ccc(C(=O)NCc2ccc(-c3nc4ccccc4s3)cc2)cc1OC", "inhibition": "-45.5% (inactive)"},
      {"compound": "CCOC(=O)Cc1ccc(NC(=O)c2ccccc2Br)cc1", "inhibition": "-12.2% (inactive)"},
      {"compound": "Cc1c(O)nc(SCC(=O)Nc2cccc(C(F)(F)F)c2)n(-c2ccccc2)c1=O", "inhibition": "-0.1% (inactive)"},
      {"compound": "O=C(CSc1nc2ccccc2s1)N/N=C/c1ccccc1C(=O)O", "inhibition": "56.5% (active)"},
      {"compound": "CCOC(=O)c1ccc(N2C(=O)C(CC(N)=O)N(NC(=O)c3cccc(F)c3)C2=S)cc1", "note": "(stereo not drawn)", "inhibition": "4.2% (inactive)"},
      {"compound": "O=C(O)c1cccc(-c2ccc(/C=C3/SC(=Nc4ccccc4)N(Cc4cccnc4)C3=O)o2)c1", "inhibition": "53.1% (active)"},
      {"compound": "CCOC(=O)c1sc2nc(C)nc(NCc3ccc(Cl)cc3)c2c1C", "inhibition": "51.3% (active)"},
      {"compound": "Nc1cc(=O)[nH]c(SCc2ccc(Cl)cc2Cl)n1", "inhibition": "58.1% (active)"},
      {"compound": "Nc1nc(-c2cccs2)c(CC(=O)O)s1", "inhibition": "4.5% (inactive)"},
      {"compound": "O=C(c1ccco1)N1CCCC(c2nc3c(nnn3Cc3c(Cl)cccc3Cl)c(=O)[nH]2)C1", "note": "(stereo not drawn)", "inhibition": "-43.2% (inactive)"},
      {"compound": "COc1ccc(NC(=O)c2ccc3c(c2)NC(=O)CS3)cc1S(=O)(=O)Nc1ccc(Br)cc1", "inhibition": "3.4% (inactive)"},
      {"compound": "O=C1OC(c2ccccc2)c2ccccc21", "note": "(stereo not drawn)", "inhibition": "-11.5% (inactive)"},
      {"compound": "COc1ccc(/C=C2\\CCC/C(=C\\c3ccc(OC)c(OC)c3OC)C2=O)c(OC)c1OC", "inhibition": "-10.3% (inactive)"},
      {"compound": "CC(=O)Nc1cc2ccccc2oc1=O", "inhibition": "9% (inactive)"},
      {"compound": "CCc1ccc(NC(=S)N(Cc2cccnc2)Cc2ccco2)cc1", "inhibition": "6.5% (inactive)"}
    ]}
  ]
}
